Measured values from PubChem BioAssay (NCI).
Several values for one entry are separate records, joined by “and”; a condition that tells them apart may be missing. Identical values can stand only once. This is part of a sample that, as a whole, favours compounds with a hit. Of some 79,000 tested, about 15% had one in any assay. A structure can be active in one record and inactive in another. Activity calls are given as the source filed them. Rule as the data show it: active = growth inhibition above about 70%; inactive = the rest. Where a SMILES comes first, the peptide text is derived from it. [ ]: non-standard residue; d: D form. ξ: configuration not given here. ξV = CC(C)C(N)C(=O)O

Columns and labels:
[1] = NCI Yeast Anticancer Drug Screen. Data for the rad50 strain (AID 155);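 also: 0% = growth of vehicle-only cultures of the same strain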; conditions: S. cerevisiae rad50 strain growth inhibition, stronger effect = higher value
Summary of the method: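 Vehicle-treated cultures provide the reference for the growth inhibition reported for compound-exposed, repair-deficient yeast.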

[2] = NCI Yeast Anticancer Drug Screen. Data for the mec2-1 strain (AID 157); conditions: S. cerevisiae mec2-1 strain, stronger effect = higher value
Summary of the method: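 mec2-1 yeast strain, carrying an alteration in DNA damage repair or cell cycle control, was exposed to compounds; growth inhibition was measured relative to vehicle-treated controls.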

[3] = NCI Yeast Anticancer Drug Screen. Data for the sgs1 mgt1 strain (AID 161);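 also: 0% = growth of cultures given vehicle only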; conditions: S. cerevisiae sgs1 mgt1 strain, stronger effect = higher value
Summary of the method: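 Percent growth inhibition was derived by comparing compound-exposed mutant yeast with vehicle-exposed cultures. The strain carries alterations in DNA damage repair.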

[4] = NCI Yeast Anticancer Drug Screen. Data for the cln2 rad14 strain (AID 165);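 also: 0% = growth equal to vehicle treated cultures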; conditions: S. cerevisiae cln2 rad14 strain, stronger effect = higher value
Summary of the method: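 Yeast carrying cln2 and rad14 alterations (cell cycle control and DNA damage repair) were exposed to compounds. Growth inhibition was measured against vehicle-treated controls.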

[5] = NCI Yeast Anticancer Drug Screen. Data for the bub3 strain (AID 167); conditions: S. cerevisiae bub3 mutant strain, stronger effect = higher value
Summary of the method: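 Mutant yeast screening strain plus compound; vehicle-treated cultures serve as the 0% inhibition reference.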

[6] = NCI Yeast Anticancer Drug Screen. Data for the mlh1 rad18 strain (AID 175); conditions: S. cerevisiae mlh1 rad18 strain growth inhibition, stronger effect = higher value
Summary of the method: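 Growth inhibition of the yeast strain was measured after compound exposure and expressed relative to vehicle-treated controls. The strain carries defined defects in DNA damage repair.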

[7] = at 5.0 µM (retest, dose inferred, filed as 0.5)
[8] = at 50.0 µM (retest, dose inferred, filed as 5.0)

Row | Structure (SMILES) | growth inhibition [1, 7] | growth inhibition [1, 8] | growth inhibition ([1]; at 50.0 µM) | growth inhibition [2, 7] | growth inhibition [2, 8] | growth inhibition ([2]; at 50.0 µM) | growth inhibition [3, 7] | growth inhibition [3, 8] | growth inhibition ([3]; at 50.0 µM) | growth inhibition [4, 7] | growth inhibition [4, 8] | growth inhibition ([4]; at 50.0 µM) | growth inhibition [5, 7] | growth inhibition [5, 8] | growth inhibition ([5]; at 50.0 µM) | growth inhibition [6, 7] | growth inhibition [6, 8] | growth inhibition ([6]; at 50.0 µM)
1 | N#Cc1c(-c2ccccc2)cc(-c2ccccc2)n(C2OC(CO)C(O)C(O)C2O)c1=S (configuration not stated) | -4% (inactive) and 0% (inactive) | 4% (inactive) and -12% (inactive) | 93% (active) and 32.5% (inactive) | -7% (inactive) and -4% (inactive) | -19% (inactive) and -15% (inactive) | 40.9% (inactive) and -23.4% (inactive) | -14% (inactive) and 4% (inactive) | 10% (inactive) and 8% (inactive) | 4% (inactive) and -26.1% (inactive) | 10% (inactive) and -1% (inactive) | 22% (inactive) and 18% (inactive) | -35% (inactive) and -38.9% (inactive) | -1% (inactive) and 10% (inactive) | 11% (inactive) and 4% (inactive) | 53.6% (inactive) and -49.4% (inactive) | 9% (inactive) and 1% (inactive) | 8% (inactive) and -7% (inactive) | 60.5% (inactive) and 1% (inactive)
2 | Cc1cccc2c1Oc1cc(Cl)ccc1C2NC(=O)CCN1CCCCC1 (configuration not stated) | -22% (inactive) | 24% (inactive) | 85.2% (active) | -12% (inactive) | 3% (inactive) | 25.9% (inactive) | -6% (inactive) | 21% (inactive) | 86.3% (active) | 27% (inactive) | 26% (inactive) | 65.7% (inactive) | 16% (inactive) | 20% (inactive) | -14.7% (inactive) | 14% (inactive) | 57% (inactive) | 69.1% (inactive)
3 | CCCCCCCCCCCCCCCC[N+](C)(C)c1nc(Cl)nc(Cl)n1 | 99% (active) | 99% (active) | 99.3% (active) | 100% (active) | 100% (active) | 98.1% (active) | 100% (active) | 100% (active) | 99.2% (active) | 98% (active) | 99% (active) | 95.5% (active) | 99% (active) | 99% (active) | 99.3% (active) | 99% (active) | 99% (active) | 95.8% (active)
4 | CCN(CC)Cc1cc2[nH]c3c4ccc(Cl)cc4ncc3c2cc1OC (tested in a mixture with another compound) | 3% (inactive) | 71% (active) | 59.4% (inactive) and 65% (inactive) | 2% (inactive) | 58% (inactive) | 38.8% (inactive) and 66% (inactive) | 0% (inactive) | 48% (inactive) | 55.1% (inactive) and 74.2% (active) | -2% (inactive) | 47% (inactive) | -1.65% (inactive) and 29.1% (inactive) | 4% (inactive) | 58% (inactive) | 44.8% (inactive) and 48.6% (inactive) | 3% (inactive) | 74% (active) | 64.3% (inactive) and 77.5% (active)
5 | c1ccc2c(c1)[nH]c1c(N3CCOCC3)nnc(N3CCOCC3)c12 | 2% (inactive) | 1% (inactive) | 35.5% (inactive) | -5% (inactive) | 3% (inactive) | 44% (inactive) | -2% (inactive) | 0% (inactive) | 77.8% (active) | -2% (inactive) | -5% (inactive) | 35.3% (inactive) | 0% (inactive) | -1% (inactive) | 47.1% (inactive) | -6% (inactive) | -6% (inactive) | 83% (active)
6 | OC(c1nc2ccccc2[nH]1)C(O)C(O)C(O)c1nc2ccccc2[nH]1 (configuration not stated) | -2% (inactive) | -28% (inactive) | -8.95% (inactive) and 19.2% (inactive) | -25% (inactive) | -18% (inactive) | -15.1% (inactive) and 2.95% (inactive) | -20% (inactive) | 1% (inactive) | -18.4% (inactive) and 17.9% (inactive) | 0% (inactive) | -3% (inactive) | 2.25% (inactive) and -6.8% (inactive) | -15% (inactive) | -28% (inactive) | -38.5% (inactive) and 44.8% (inactive) | -22% (inactive) | -49% (inactive) | 2.85% (inactive) and 22% (inactive)
7 | Nc1ccc(Cc2ccc(Br)cc2)cc1 | 28% (inactive) | 98% (active) | 99.2% (active) | 12% (inactive) | 99% (active) | 99.3% (active) | 1% (inactive) | 99% (active) | 99.3% (active) | 8% (inactive) | 98% (active) | 98.8% (active) | 30% (inactive) | 98% (active) | 98.8% (active) | 30% (inactive) | 98% (active) | 99.2% (active)
8 | NC1=C(Cl)C(=O)c2ccccc2C1=O | 6% (inactive) and 9% (inactive) | 97% (active) and 99% (active) | 87.5% (active) and 98.2% (active) | 0% (inactive) and -30% (inactive) | 93% (active) and 98% (active) | 79.8% (active) and 93.6% (active) | 7% (inactive) and 10% (inactive) | 95% (active) and 97% (active) | 91.4% (active) and 97.8% (active) | 15% (inactive) and 4% (inactive) | 61% (inactive) and 97% (active) | 76.7% (active) and 78.8% (active) | 16% (inactive) and 7% (inactive) | 97% (active) and 98% (active) | 84.3% (active) and 95.5% (active) | 8% (inactive) and 7% (inactive) | 96% (active) and 98% (active) | 88.5% (active) and 95.5% (active)
9 | C1=C(c2ccccc2)N(CCc2ccccc2)C(c2ccccc2)=CN1Cc1ccccc1 | -7% (inactive) | 95% (active) | 98.4% (active) | 1% (inactive) | 97% (active) | 98.5% (active) | 7% (inactive) | 97% (active) | 98.6% (active) | 2% (inactive) | 96% (active) | 98.5% (active) | 9% (inactive) | 95% (active) | 98.2% (active) | -4% (inactive) | 97% (active) | 98.7% (active)
10 | O=c1cc[nH]cc1 | 2% (inactive) | 14% (inactive) | 7.55% (inactive) and 26.5% (inactive) | -3% (inactive) | -7% (inactive) | -8.8% (inactive) and 56.6% (inactive) | -5% (inactive) | 2% (inactive) | 2.3% (inactive) and 16.9% (inactive) | 3% (inactive) | 5% (inactive) | 1% (inactive) and 24.7% (inactive) | 1% (inactive) | -6% (inactive) | 12.3% (inactive) and 23.3% (inactive) | 0% (inactive) | 6% (inactive) | -7.05% (inactive) and 81.5% (active)
11 | COc1c(CBr)c(CBr)c(OC)c2c1C(=O)c1ccccc1C2=O | 33% (inactive) | 99% (active) | 87.2% (active) | 14% (inactive) | 99% (active) | 63.8% (inactive) | 23% (inactive) | 99% (active) | 86.7% (active) | 2% (inactive) | 99% (active) | 41% (inactive) | 9% (inactive) | 99% (active) | 64.2% (inactive) | 19% (inactive) | 99% (active) | 92.8% (active)
12 | CC(C)=CCC(O)C1=CC(=O)c2c(O)ccc(O)c2C1=O (configuration not stated) | 44% (inactive) | 59% (inactive) | 9.15% (inactive) and 87.9% (active) and 4.05% (inactive) | 46% (inactive) | 66% (inactive) | 15.9% (inactive) and 90.7% (active) and 54.8% (inactive) | 43% (inactive) | 92% (active) | 12.4% (inactive) and 91.5% (active) and 30.6% (inactive) | 59% (inactive) | 94% (active) | 16.1% (inactive) and 89.1% (active) and 33.1% (inactive) | 62% (inactive) | 87% (active) | 22.6% (inactive) and 88% (active) and 36.5% (inactive) | 43% (inactive) | 60% (inactive) | 26.6% (inactive) and 85.2% (active) and 9.65% (inactive)
13 | Nc1ccc([N+](=O)[O-])c(S(=O)(=O)O)c1 | -160% (inactive) | -143% (inactive) | 60.8% (inactive) and -0.9% (inactive) | -46% (inactive) | -47% (inactive) | 28.6% (inactive) and -3.55% (inactive) | -60% (inactive) | -54% (inactive) | 46% (inactive) and 3.45% (inactive) | -56% (inactive) | -53% (inactive) | 40.2% (inactive) and -6.5% (inactive) | -71% (inactive) | -57% (inactive) | 78.8% (active) and -31.6% (inactive) | -139% (inactive) | -104% (inactive) | 64.6% (inactive) and 6.45% (inactive)
14 | CC(C)C(NC(=O)CN)C(=O)O (configuration not stated) (H-Gly-[ξV]-OH) | -165% (inactive) | -152% (inactive) | -7.85% (inactive) and -10.2% (inactive) and -15.5% (inactive) | -46% (inactive) | -52% (inactive) | 3.95% (inactive) and -7.6% (inactive) and -21.6% (inactive) | -62% (inactive) | -64% (inactive) | -0.15% (inactive) and -21.6% (inactive) and -5.05% (inactive) | -59% (inactive) | -60% (inactive) | 35.5% (inactive) and 5.7% (inactive) and -2.4% (inactive) | -75% (inactive) | -79% (inactive) | -31.8% (inactive) and -8.25% (inactive) and -5.15% (inactive) | -146% (inactive) | -116% (inactive) | 16.8% (inactive) and -21.9% (inactive) and -0.65% (inactive)
